The source of these data is PubChem BioAssay.

The nature of assay [1]: yeast TOR pathway RPL19A-GFP modulators, primary screen, cell-based, S. cerevisiae, multiplex flow cytometry (AID 1862; in the data active means percent of DMSO control GFP below about 86%;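 further: lower values mimic rapamycin by blocking the RPL19A rise seen in DMSO cells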). Conditions: S. cerevisiae RPL19A-GFP strain, flow cytometry fluorescence, 3 h; at 10 µM; stronger effect = lower value. (A flow cytometer gives signals particle by particle.)
Assay [2] can be described thus: modulators of MEP2-GFP levels in yeast, primary screen, S. cerevisiae, multiplex flow cytometry (AID 1867;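 active means GFP response, as percent of the DMSO control, above the screen-wide mean plus 3 SD, about 139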;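 further: median GFP channel fluorescence of barcode-gated MEP2-GFP cells measured by flow cytometry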). Particulars: S. cerevisiae MEP2-GFP strain, 3 h, at 10 µM, stronger effect = higher value, 100% means same as DMSO wells.
A short description of assay [3]: modulators of CIT2-GFP expression in yeast, primary screen, S. cerevisiae, GFP fusion, multiplex flow cytometry (AID 1870;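 active means percent response above a set limit, the screen-wide mean plus 3 SD, cut at about 130% in these data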;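 further: barcoded CIT2-GFP strain pooled with four other GFP strains with rapamycin as positive control; median GFP fluorescence per well over plate mean of DMSO wells so 100% = DMSO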). Conditions: 3 h, at 10 µM, stronger effect = higher value.
A short description of assay [4]: modulators of LAP4-GFP expression in yeast, primary screen, S. cerevisiae, multiplex flow cytometry (AID 1873;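 active means GFP signal, as percent of the solvent control, above the screen mean plus 3 SD, about 149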). Particulars: 3 h, at 10 µM, stronger effect = higher value.
Assay [5] in a line: modulators of AGP1-GFP expression in yeast TOR pathway, primary screen, cell-based, multiplex flow cytometry, S. cerevisiae (AID 1887;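 active means GFP signal above the screen-wide mean plus 3 SD, that is over about 124.5% of the solvent control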;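 further: AGP1-GFP fusion strain of S. cerevisiae within a five-strain barcoded multiplex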). Particulars: 3 h, at 10 µM, stronger effect = higher value.
Assay [6] is described as follows: inhibitors of CD8+ T cell-vesicle binding, pilot screen, LFA-1/ICAM-1 modulator project, MLPCN validation set, flow cytometry (AID 2523).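 On vesicle binding response: mean PE anti-B7-1 fluorescence of CD8+ cells relative to row control; 100% = QL9-loaded vesicles with DMSO vehicle in the same plate row.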 Particulars: 2C mouse CD8+ T cells, at 7 µM, stronger effect = lower value; double positive events: measured here: CD8+/vesicle+ event percentage.
Assay [7] addresses Integrin beta-1 (Homo sapiens) + Integrin alpha-4 (Homo sapiens) (UniProt P13612+P05556). In words: inhibition of HUTS-21 binding to VLA-4, pilot screen, VLA-4 allosteric modulator project, U937 cells, HUTS-21 mAb, flow cytometry, validation set (AID 2674;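 active means inhibition above 50%, about 3 SD of the validation set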;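 further: antibody binding induced by the VLA-4 ligand LDV present at three times its Kd; 0% = LDV ligand with antibody and no compound and 100% = antibody without LDV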). Conditions: HUTS-21 LIBS mAb binding, at 6.7 µM, stronger effect = higher value, binding induced by LDV ligand.
A short description of assay [8]: superoxide lowering in aged yeast cells, pilot screen, validation compound set (AID 2706;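 active means superoxide response below 65% of plate, a cut near 3 SD across the whole screen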;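 further: yeast exposed to compound for one week at 30 degrees C before staining; 100% = mean of all compound wells on the same plate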). Conditions: S. cerevisiae aging, superoxide DHE fluorescence; at 10 µM; stronger effect = lower value.
The target of assay [9] is Beta-adrenergic receptor kinase 1 (Homo sapiens) (UniProt P25098). The assay is described as follows: GRK2 binders displacing RNA aptamer, biochemical, validation, human GRK2, bead flow cytometry (AID 488806;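 active means aptamer binding inhibition above 30%, about 3 SD of noise from non-fluorescent compounds; inactive means inhibition at or below 30%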). Conditions: bead-bound GRK2, FAM-aptamer displacement, at 10 µM, stronger effect = higher value.
Sequence of Beta-adrenergic receptor kinase 1 (Homo sapiens) (P25098 whole entry, looked up): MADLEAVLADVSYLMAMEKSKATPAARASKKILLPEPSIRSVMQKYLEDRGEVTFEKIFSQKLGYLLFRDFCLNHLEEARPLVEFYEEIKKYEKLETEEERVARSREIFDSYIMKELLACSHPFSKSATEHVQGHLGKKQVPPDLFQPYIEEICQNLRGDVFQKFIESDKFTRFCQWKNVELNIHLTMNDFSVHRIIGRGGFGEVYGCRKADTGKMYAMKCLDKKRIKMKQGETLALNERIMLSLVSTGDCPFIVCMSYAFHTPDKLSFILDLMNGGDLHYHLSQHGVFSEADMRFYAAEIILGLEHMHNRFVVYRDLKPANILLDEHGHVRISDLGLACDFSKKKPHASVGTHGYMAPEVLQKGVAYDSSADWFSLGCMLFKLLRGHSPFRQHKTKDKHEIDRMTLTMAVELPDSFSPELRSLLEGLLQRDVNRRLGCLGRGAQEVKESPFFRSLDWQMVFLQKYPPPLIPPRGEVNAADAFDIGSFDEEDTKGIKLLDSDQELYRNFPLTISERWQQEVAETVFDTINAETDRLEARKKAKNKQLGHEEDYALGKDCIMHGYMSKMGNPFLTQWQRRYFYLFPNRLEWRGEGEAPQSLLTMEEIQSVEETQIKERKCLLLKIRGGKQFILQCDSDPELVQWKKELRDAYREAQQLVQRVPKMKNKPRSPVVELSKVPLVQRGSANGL
In assay [10] the target is Beta-2 adrenergic receptor (Homo sapiens) (UniProt P07550). In words: beta2AR agonists driving receptor internalization, pilot screen, cell-based, FAP fluorogen, flow cytometry, validation set (AID 504459;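 active means percent response above 42, roughly 3 SD of non-fluorescent test compounds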;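 further: agonist-driven loss of surface beta2AR via internalization measured by FAP dye flow cytometry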). Particulars: Am2.2-beta2AR cells, FAP surface receptor flow cytometry; at 10 µM; stronger effect = higher value.
Sequence of Beta-2 adrenergic receptor (Homo sapiens) (P07550 whole entry, looked up): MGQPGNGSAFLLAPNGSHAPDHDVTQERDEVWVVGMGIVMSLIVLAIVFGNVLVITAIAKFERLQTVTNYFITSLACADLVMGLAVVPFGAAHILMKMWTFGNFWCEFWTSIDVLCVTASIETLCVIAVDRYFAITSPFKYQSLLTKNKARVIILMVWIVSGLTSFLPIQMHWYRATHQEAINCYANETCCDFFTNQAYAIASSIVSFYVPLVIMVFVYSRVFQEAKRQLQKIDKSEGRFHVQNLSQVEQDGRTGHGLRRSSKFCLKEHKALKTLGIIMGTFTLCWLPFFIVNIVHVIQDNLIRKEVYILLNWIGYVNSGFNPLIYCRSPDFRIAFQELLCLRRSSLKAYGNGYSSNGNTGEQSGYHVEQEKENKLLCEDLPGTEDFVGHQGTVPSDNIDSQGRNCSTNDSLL
The target of assay [11] is AP-2 complex subunit beta (Homo sapiens) (UniProt P63010). In words: inhibitors of arrestin peptide binding to AP2, pilot screen, biochemical, validation set, GST-AP2 beads, flow cytometry (AID 504541;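 active means inhibition above 54%, about 3 SD of non-fluorescent compounds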;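 further: AP2 carries R879A mutation and is captured from E. coli lysate; bead-bound FITC arrestin peptide fluorescence measuring arrestin peptide binding to AP2; 0% = DMSO wells and 100% = excess unlabeled arrestin peptide control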). Conditions: FITC arrestin peptide, at 10 µM, stronger effect = higher value, AP2 beta2 appendage fragment, R879A mutant.
Sequence of AP-2 complex subunit beta (Homo sapiens) (P63010 whole entry, looked up, the tested form may be a part, one chain of several): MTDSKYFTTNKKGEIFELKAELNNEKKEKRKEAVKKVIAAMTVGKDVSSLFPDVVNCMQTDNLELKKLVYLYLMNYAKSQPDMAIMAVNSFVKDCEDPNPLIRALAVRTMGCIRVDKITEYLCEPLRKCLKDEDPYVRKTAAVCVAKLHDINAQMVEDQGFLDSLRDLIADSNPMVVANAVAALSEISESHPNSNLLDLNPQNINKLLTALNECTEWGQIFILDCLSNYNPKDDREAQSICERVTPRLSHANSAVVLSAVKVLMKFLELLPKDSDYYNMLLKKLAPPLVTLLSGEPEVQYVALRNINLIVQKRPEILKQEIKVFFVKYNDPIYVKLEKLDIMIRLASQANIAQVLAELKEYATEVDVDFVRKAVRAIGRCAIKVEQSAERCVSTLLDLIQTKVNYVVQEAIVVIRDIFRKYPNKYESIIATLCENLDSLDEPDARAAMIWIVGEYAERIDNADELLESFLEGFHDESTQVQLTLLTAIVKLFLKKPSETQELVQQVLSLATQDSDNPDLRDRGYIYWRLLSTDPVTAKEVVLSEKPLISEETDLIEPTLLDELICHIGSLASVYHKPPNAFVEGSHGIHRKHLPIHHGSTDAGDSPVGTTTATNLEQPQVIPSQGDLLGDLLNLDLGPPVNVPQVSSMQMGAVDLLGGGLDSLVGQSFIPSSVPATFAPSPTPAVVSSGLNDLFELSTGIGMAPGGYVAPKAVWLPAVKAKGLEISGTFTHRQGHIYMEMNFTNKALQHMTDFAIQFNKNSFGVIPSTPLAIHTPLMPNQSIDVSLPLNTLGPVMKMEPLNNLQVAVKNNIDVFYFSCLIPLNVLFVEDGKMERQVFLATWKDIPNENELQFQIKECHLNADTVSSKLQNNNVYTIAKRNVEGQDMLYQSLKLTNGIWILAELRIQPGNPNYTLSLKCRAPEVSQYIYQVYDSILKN
The nature of assay [12]: yeast V-ATPase proton transport modulators, S. cerevisiae, pHLuorin, HTS validation (AID 504600; in the data active means response above about 15%;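 further: plate controls were DMSO for no effect and reference compound for full effect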). Particulars: S. cerevisiae pHLuorin cytosolic pH, at 10 µM, stronger effect = higher value.
Assay [13] relates to anti-desmoglein-3 scFv antibody binding to human DSG3. In words: inhibitors of anti-DSG3 scFv binding to DSG3, pilot screen, biochemical, validation compound set, bead-based, flow cytometry (AID 588368;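 active means binding below the plate cutoff, the plate median minus 3 SD, with a reading above zero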;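 further: signal is the median channel fluorescence of bead-bound GFP antibody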). Conditions: Protein G beads, DSG3-Fc, scFv-GFP binding, at 10 µM, stronger effect = lower value.
A short description of assay [14]: inhibitors of fungal efflux pumps CDR1, CDR2, MDR1, pilot screen, validation compound set, multiplex, phenotypic (AID 588506;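 active means efflux inhibition above 0.42, the validation set average plus 4 SD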;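 further: Nile Red retained in cells so higher fluorescence means more efflux inhibition; 0 = negative control wells and 1 = enniatin B 25 µM full block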). Particulars: S. cerevisiae pump-expressing triplex, Nile Red efflux flow cytometry; at 10 µM; stronger effect = higher value; the pumps come from Candida albicans.
In assay [15] the target is ATP-binding cassette sub-family B member 6 (Homo sapiens) (UniProt Q9NP58). The assay is described as follows: ABCB6 transporter inhibitors, pilot screen, K562-ABCB6 cells, flow cytometry, validation set (AID 588550;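 active means inhibition above the screen-wide mean plus 3 SD, about 51%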;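 further: 0% = DMSO wells and 100% = benzethonium chloride 70 µM positive control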). Conditions: K562-ABCB6 porphyrin accumulation, 1 h, at 10 µM, stronger effect = higher value.
Sequence of ATP-binding cassette sub-family B member 6 (Homo sapiens) (Q9NP58 whole entry, looked up): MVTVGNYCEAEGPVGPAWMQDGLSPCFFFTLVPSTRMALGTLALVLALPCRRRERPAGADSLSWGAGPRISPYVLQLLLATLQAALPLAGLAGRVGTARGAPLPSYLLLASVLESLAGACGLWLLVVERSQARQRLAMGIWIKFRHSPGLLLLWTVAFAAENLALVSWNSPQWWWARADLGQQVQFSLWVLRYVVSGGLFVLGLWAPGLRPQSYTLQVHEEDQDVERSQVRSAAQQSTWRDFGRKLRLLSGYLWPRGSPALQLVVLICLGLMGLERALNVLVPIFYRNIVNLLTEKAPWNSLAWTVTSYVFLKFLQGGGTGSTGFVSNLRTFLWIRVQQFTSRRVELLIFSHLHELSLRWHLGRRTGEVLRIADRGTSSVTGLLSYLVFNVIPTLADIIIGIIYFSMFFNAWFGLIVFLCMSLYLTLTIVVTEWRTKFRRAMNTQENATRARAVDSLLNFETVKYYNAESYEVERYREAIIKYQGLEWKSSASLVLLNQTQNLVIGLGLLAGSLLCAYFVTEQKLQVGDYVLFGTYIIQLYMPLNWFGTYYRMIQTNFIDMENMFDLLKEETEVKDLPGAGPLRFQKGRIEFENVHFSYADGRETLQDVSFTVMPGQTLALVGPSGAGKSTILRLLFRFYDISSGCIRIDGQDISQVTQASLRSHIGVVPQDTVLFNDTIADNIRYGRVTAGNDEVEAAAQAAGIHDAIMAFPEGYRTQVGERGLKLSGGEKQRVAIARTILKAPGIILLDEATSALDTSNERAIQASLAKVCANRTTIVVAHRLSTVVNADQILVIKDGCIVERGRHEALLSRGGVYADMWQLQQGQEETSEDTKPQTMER
A short description of assay [16]: promoters of myeloid differentiation in arrested cells, primary screen, cell-based, GFP/MAC1 double positive, flow cytometry, validation set (AID 588685;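 active means differentiation response of at least 50%, scaled between solvent and reference control, from cells with both markers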;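 further: compound exposure lasts four days before antibody staining and flow analysis; 0% = DMSO wells and 100% = 5 µM fulvestrant positive control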). Conditions: ER-HoxA9 marrow cells, stronger effect = higher value, normalized: vehicle 0, fulvestrant 100.

SMILES strings stand for the structures. Results filed as inconclusive are left out. Calls of active or inactive are those of the source.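 How the source made its calls, unless noted: active means response below a set limit, under 55% cells CD8-positive and vesicle-bound, and CD8 cells' 90th-percentile brightness under 279; inactive means the rest.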

Sequence of Integrin beta-1 (Homo sapiens) + Integrin alpha-4 (Homo sapiens) (P05556 whole entry, looked up): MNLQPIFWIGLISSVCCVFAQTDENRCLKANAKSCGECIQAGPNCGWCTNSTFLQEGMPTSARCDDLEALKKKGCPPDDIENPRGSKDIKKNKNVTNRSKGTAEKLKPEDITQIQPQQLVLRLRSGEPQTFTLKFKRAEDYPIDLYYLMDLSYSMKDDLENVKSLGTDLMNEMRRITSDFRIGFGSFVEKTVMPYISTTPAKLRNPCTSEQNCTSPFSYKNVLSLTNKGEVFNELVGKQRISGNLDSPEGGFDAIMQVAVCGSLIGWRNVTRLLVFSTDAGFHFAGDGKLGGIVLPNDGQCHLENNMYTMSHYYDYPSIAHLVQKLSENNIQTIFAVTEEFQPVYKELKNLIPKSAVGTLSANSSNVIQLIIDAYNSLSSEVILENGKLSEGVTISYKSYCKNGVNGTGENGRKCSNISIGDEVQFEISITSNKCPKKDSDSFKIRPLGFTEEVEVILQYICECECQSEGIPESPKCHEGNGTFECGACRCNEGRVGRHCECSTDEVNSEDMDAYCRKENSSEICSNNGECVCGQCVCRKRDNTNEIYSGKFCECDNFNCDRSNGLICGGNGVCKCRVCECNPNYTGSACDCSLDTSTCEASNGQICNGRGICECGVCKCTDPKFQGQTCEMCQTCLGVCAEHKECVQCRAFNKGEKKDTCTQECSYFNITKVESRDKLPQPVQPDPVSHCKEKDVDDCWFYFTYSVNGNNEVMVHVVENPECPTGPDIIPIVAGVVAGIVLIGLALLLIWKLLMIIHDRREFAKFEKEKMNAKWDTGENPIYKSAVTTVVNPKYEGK
Sequence of Integrin beta-1 (Homo sapiens) + Integrin alpha-4 (Homo sapiens) (P13612 whole entry, looked up): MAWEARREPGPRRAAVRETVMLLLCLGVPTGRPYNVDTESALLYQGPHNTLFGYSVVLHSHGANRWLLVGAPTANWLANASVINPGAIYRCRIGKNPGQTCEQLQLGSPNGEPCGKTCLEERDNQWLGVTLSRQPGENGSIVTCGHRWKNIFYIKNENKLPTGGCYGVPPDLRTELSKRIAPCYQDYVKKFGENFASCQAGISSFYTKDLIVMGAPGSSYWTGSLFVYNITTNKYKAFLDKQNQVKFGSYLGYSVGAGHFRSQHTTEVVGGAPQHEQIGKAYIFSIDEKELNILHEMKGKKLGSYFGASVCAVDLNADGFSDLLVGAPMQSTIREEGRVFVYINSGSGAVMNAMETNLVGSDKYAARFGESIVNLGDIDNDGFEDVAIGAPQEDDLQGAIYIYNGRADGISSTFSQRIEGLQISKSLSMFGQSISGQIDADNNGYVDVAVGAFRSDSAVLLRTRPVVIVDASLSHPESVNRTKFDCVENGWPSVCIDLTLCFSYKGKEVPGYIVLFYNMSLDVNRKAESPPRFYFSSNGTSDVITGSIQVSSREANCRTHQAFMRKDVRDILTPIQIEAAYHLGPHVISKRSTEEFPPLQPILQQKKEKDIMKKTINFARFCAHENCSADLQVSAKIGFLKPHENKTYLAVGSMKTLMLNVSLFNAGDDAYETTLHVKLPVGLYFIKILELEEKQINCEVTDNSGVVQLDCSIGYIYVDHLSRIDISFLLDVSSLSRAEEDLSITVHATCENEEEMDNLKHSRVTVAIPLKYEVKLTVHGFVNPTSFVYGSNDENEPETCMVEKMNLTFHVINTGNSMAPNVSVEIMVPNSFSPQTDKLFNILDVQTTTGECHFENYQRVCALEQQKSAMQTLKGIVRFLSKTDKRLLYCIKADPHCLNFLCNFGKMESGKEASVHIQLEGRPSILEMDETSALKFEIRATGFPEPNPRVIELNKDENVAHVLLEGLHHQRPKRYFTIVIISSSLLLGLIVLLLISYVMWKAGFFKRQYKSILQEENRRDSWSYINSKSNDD

Turning to `CCOC(=O)n1c(=O)oc2ccccc21`, the percent of DMSO control GFP in assay [1] is 97% (inactive). The GFP response vs DMSO in [2] is 104% (inactive); in [4], 102% (inactive). Besides, in [3], the percent response of DMSO control was 102% (inactive). The GFP response, % of DMSO in assay [5] is 107% (inactive). In addition, the double positive events in [6] was found to be 62.5%. In assay [6], the vesicle binding response is 196% (inactive). The inhibition in assay [7] was 6.55% (inactive); in assay [11], -0.08% (inactive); in assay [15], 3% (inactive). Besides, the superoxide response (% of plate) in assay [8] is 105% (inactive). For the same molecule, in [9], the aptamer binding inhibition is 7% (inactive). In addition, the results for the response in assay [10] and in assay [12] were -19.8% (inactive) and 10.2% (inactive), respectively. The binding (% of control) in assay [13] is 107% (inactive). Moreover, in assay [14], the efflux inhibition (fraction of control) is 0.08 (inactive). Besides, in assay [16], the differentiation response is -4.99% (inactive).

Regarding `C[C@H]([C@@H](N)C(=O)N[C@@H](C(=O)O)[C@@H]1O[C@H](n2ccc(=O)[nH]c2=O)[C@@H](O)[C@H]1O)[C@@H](O)c1ccc(O)cn1`, the percent of DMSO control GFP in assay [1] was 91.5% (inactive). Also, the GFP response vs DMSO in assay [2] is 130% (inactive); in assay [4], 82.5% (inactive). Besides, the percent response of DMSO control in assay [3] is 93.9% (inactive). For the same molecule, the GFP response, % of DMSO in assay [5] is 84.5% (inactive). In [6], the double positive events was 59.1%. Also, the vesicle binding response in [6] was 184% (inactive). Further, the figures for the inhibition in [7], in [11] and in assay [15] were -9.06% (inactive), 5.36% (inactive) and 9% (inactive), respectively. Further, in [8], the superoxide response (% of plate) is 117% (inactive). The aptamer binding inhibition in assay [9] is 7% (inactive). Also, the response in [10] is -4.72% (inactive); in assay [12], 2.7% (inactive). Also, the binding (% of control) in [13] was 104% (inactive). Moreover, the efflux inhibition (fraction of control) in assay [14] was -0.06 (inactive). Further, in [16], the differentiation response is 4.09% (inactive).

For `CSCCC(NC(C)=O)C(=O)Oc1ccc2c3c(c(=O)oc2c1)CCCC3` (stereo not drawn), the percent of DMSO control GFP in assay [1] was 102% (inactive). For the same molecule, the values for the GFP response vs DMSO in [2] and in assay [4] were 101% (inactive) and 99.9% (inactive), respectively. In addition, the percent response of DMSO control in [3] is 105% (inactive). Moreover, the GFP response, % of DMSO in [5] was 100% (inactive). In addition, in [6], the double positive events worked out at 61.1%. In addition, the vesicle binding response in assay [6] was 56% (inactive). The inhibition in assay [7] is 3.7% (inactive); in assay [11] it was 17.4% (inactive); in assay [15], 11% (inactive). In addition, the superoxide response (% of plate) in assay [8] was 102% (inactive). Besides, the aptamer binding inhibition in assay [9] was 4% (inactive). Further, the figures for the response in assay [10] and in assay [12] were -6.44% (inactive) and -2.62% (inactive), respectively. In assay [13], the binding (% of control) was 93.2% (inactive). Moreover, in assay [14], the efflux inhibition (fraction of control) is -0.01 (inactive). Besides, in assay [16], the differentiation response was 0.24% (inactive).

Regarding `O=C(/C=C/c1ccc(F)cc1)N1CC[C@@]2(O)CCCC[C@H]2C1`, the percent of DMSO control GFP in [1] was 96.7% (inactive). The values for the GFP response vs DMSO in assay [2] and in assay [4] were 112% (inactive) and 125% (inactive), respectively. In addition, in assay [3], the percent response of DMSO control was 89.1% (inactive). Besides, the GFP response, % of DMSO in assay [5] was 96.5% (inactive). In assay [6], the double positive events is 61.1%. Further, the vesicle binding response in assay [6] was 198% (inactive). The inhibition in assay [7] is -4.52% (inactive); in [11], -5.97% (inactive); in assay [15], 7% (inactive). Also, the superoxide response (% of plate) in assay [8] is 98.4% (inactive). Moreover, the aptamer binding inhibition in [9] was 3% (inactive). Moreover, the response in assay [10] is 15.3% (inactive); in [12], 10.1% (inactive). Besides, the binding (% of control) in assay [13] was 98% (inactive). Also, the efflux inhibition (fraction of control) in [14] was -0.13 (inactive). The differentiation response in assay [16] is -13.6% (inactive).

What is called inhibition is the drop in the measured response relative to a control, in per cent.
